According to PubChem BioAssay (Tox21):
Results filed as inconclusive are left out. Entries that show only a call come without a potency. Active and inactive are the calls of the source. Unless noted, calls come from the whole dose curve; as a rule, active = well fitted curve in the direction sought with a large enough effect in the repeat runs; inconclusive = weak or mixed curves; inactive = no such curve, though single readings can be large; an effect the other way counts as inactive or inconclusive.

Columns and labels:
[1] = qHTS assay to identify aromatase inhibitors - cell viability counter screen (AID 743084);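 note: cells stimulated with testosterone during compound exposure; nearly all actives have a fitted effect of over 55% in size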
[2] = target: Aryl hydrocarbon receptor (Homo sapiens) (UniProt P35869); test: qHTS assay to identify small molecule that activate the aryl hydrocarbon receptor (AhR) signaling pathway (AID 743085); note: nearly all actives have a fitted effect of over 15% in size; note: potency is the fitted concentration of half-maximal effect;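 for activation: HG2L7.5c1 human HepG2 liver cells with stably integrated DRE-driven firefly reporter; series mostly up to about 70 µM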
How it was run: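 Steps: seed HepG2-AhR-luc cells; allow 5 h at 37C; pin-transfer test compound or vehicle; incubate 24 h at 37C; add viability dye (30 min, 37C) and read fluorescence; add luciferase substrate (30 min, RT) and read luminescence.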

[3] = target: Peroxisome proliferator-activated receptor gamma (Homo sapiens) (UniProt P37231); test: qHTS assay to identify small molecule antagonists of the peroxisome proliferator-activated receptor gamma (PPARg) signaling pathway (AID 743191; calls by dose curve; note: nearly all actives have a fitted effect of over 30% in size; note: potency is the fitted concentration of half-maximal effect)
How it was run: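 GeneBLAzer PPARg UAS-bla HEK293H cells, 5 h post-plating, exposed to compounds 17 h at 37C. LiveBLAzer B/G FRET substrate added for 1 h at room temperature; beta-lactamase reporter read by fluorescence intensity.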

[4] = qHTS assay for small molecule activators of the heat shock response signaling pathway (AID 743210; active = well fitted activation curve with a large enough effect in the signal ratio in the repeat runs, with a control signal flat, not every such curve was filed as active; the % refers to the signal ratio;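 note: HeLa cells with beta-lactamase reporter driven by heat shock elements; series mostly up to about 63 µM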)
How it was run: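 Following overnight attachment, HSE-bla HeLa cells received test compounds for 5 h at 37 C; beta-lactamase activity was then detected via FRET substrate fluorescence.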

[5] = qHTS assay to identify small molecule agonists of the peroxisome proliferator-activated receptor delta (PPARd) signaling pathway - cell viability counter screen (AID 743211); note: nearly all actives have a fitted effect of over 55% in size; note: potency is the fitted concentration of half-maximal effect
How it was run: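 Viability of GeneBLAzer PPARd UAS-bla HEK293H cells was assessed after 17 h compound incubation at 37C, using CellTiter-Glo reagent added after the reporter read and luminescence recorded 30 min later.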

[6] = target: Peroxisome proliferator-activated receptor delta (Homo sapiens) (UniProt Q03181); test: qHTS assay to identify small molecule agonists of the peroxisome proliferator-activated receptor delta (PPARd) signaling pathway (AID 743212; calls by dose curve)
How it was run: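 Tox21 library screened in GeneBLAzer PPARd UAS-bla HEK293H cells. After compound treatment at 37 C, a FRET-based beta-lactamase substrate was applied for 2 h and fluorescence recorded.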

[7] = qHTS assay to identify small molecule antagonists of the peroxisome proliferator-activated receptor delta (PPARd) signaling pathway - cell viability counter screen (AID 743213); note: nearly all actives have a fitted effect of over 50% in size; note: potency is the fitted concentration of half-maximal effect
How it was run: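 PPARd-bla HEK293H cells were treated with compounds plus agonist L165041 (300 nM final) for 17 h at 37 C. Viability was then read in the same wells by CellTiter-Glo luminescence after 30 min at room temperature.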

[8] = target: Peroxisome proliferator-activated receptor delta (Homo sapiens) (UniProt Q03181); test: qHTS assay to identify small molecule antagonists of the peroxisome proliferator-activated receptor delta (PPARd) signaling pathway (AID 743215; active = well fitted inhibition curve with a large enough effect in the signal ratio in the repeat runs, not every such curve was filed as active; the % refers to the signal ratio;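 note: cells stimulated with agonist L165041 at 300 nM final during compound exposure; series mostly up to about 62 µM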)
How it was run: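 Cells: HEK293H with a UAS-driven beta-lactamase reporter responsive to PPARd. Compounds were co-added with L165041 (300 nM, final) and incubated 17 h at 37 C before a 2 h room-temperature FRET substrate step and fluorescence reading.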

[9] = qHTS assay to identify small molecule agonists of the farnesoid-X-receptor (FXR) signaling pathway - cell viability counter screen (AID 743218); note: nearly all actives have a fitted effect of over 45% in size; note: potency is the fitted concentration of half-maximal effect
How it was run: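 Cells were seeded, left 5 h at 37 C and 5% CO2, then dosed with compound in DMSO for 16 h. After the beta-lactamase FRET read, CellTiter-Glo was added and luminescence measured 30 min later.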

[10] = qHTS assay to identify small molecule antagonists of the farnesoid-X-receptor (FXR) signaling pathway - cell viability counter screen (AID 743221; active = well fitted cell-killing curve with a large enough effect in the repeat runs, not every such curve was filed as active; note: nearly all actives have a fitted effect of over 50% in size)
How it was run: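 Quantitative HTS of the Tox21 10K library run in parallel with the beta-lactamase reporter read. HEK 293T cells carrying a UAS-driven bla reporter got compound and 50 uM CDCA (final) for 16 h; ATP-based luminescence followed.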

[11] = target: Vitamin D3 receptor (Homo sapiens) (UniProt P11473); test: qHTS assay to identify small molecule agonists of the vitamin D receptor (VDR) signaling pathway (AID 743222; calls by dose curve)
How it was run: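 Cells carrying a VDR-driven beta-lactamase reporter are seeded at 2,000 per well and rested 4 h. Compounds in DMSO are added for 16 h at 37C, and FRET substrate fluorescence is measured after 2 h at room temperature.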

[12] = target: Vitamin D3 receptor (Homo sapiens) (UniProt P11473); test: qHTS assay to identify small molecule antagonists of the vitamin D receptor (VDR) signaling pathway (AID 743223; active = well fitted inhibition curve with a large enough effect in the signal ratio in the repeat runs, not every such curve was filed as active; the % refers to the signal ratio)
How it was run: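 Fluorescence from LiveBLAzer B/G FRET substrate, read after 2 h at room temperature, reflects beta-lactamase reporter activity in VDR-bla cells treated 16 h at 37C with compounds and agonist 1alpha,25-dihydroxyvitamin D3 (3 nM final).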

[13] = qHTS assay to identify small molecule antagonists of the peroxisome proliferator-activated receptor gamma (PPARg) signaling pathway - cell viability counter screen (AID 743194); note: nearly all actives have a fitted effect of over 55% in size; note: potency is the fitted concentration of half-maximal effect
How it was run: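 Cytotoxicity counter screen in PPARg-bla HEK293H cells, same wells as reporter assay. Compounds plus 50 nM rosiglitazone (final) for 17 h at 37 C, then viability read by CellTiter-Glo luminescence.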

[14] = qHTS assay for small molecule agonists of the antioxidant response element (ARE) signaling pathway (AID 743202; active = well fitted activation curve with a large enough effect in the signal ratio in the repeat runs, not every such curve was filed as active; the % refers to the signal ratio; note: potency is the fitted concentration of half-maximal effect)
How it was run: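 HepG2 ARE-bla cells; 16 h treatment at 37 C; FRET-based beta-lactamase fluorescence read after 2 h substrate incubation at room temperature.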

[15] = qHTS assay for small molecule agonists of the antioxidant response element (ARE) signaling pathway - cell viability counter screen (AID 743203; calls by dose curve; note: nearly all actives have a fitted effect of over 55% in size; note: potency is the fitted concentration of half-maximal effect)
How it was run: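 Cytotoxicity was tested in parallel with the ARE reporter screen. ARE-bla HepG2 cells were exposed to compounds for 16 hrs, and viability was taken from CellTiter-Glo luminescence.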

[16] = qHTS assay for small molecule activators of the heat shock response signaling pathway - cell viability counter screen (AID 743209); note: nearly all actives have a fitted effect of over 50% in size
How it was run: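 Cytotoxicity counter screen run in parallel with the HSE beta-lactamase reporter, using the same wells. HeLa HSE-bla cells received compound for 5 h at 37 C; ATP-based CellTiter-Glo luminescence was measured after 30 min at room temperature.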

[17] = target: Bile acid receptor (Homo sapiens) (UniProt Q96RI1); test: qHTS assay to identify small molecule antagonists of the farnesoid-X-receptor (FXR) signaling pathway (AID 743217; active = well fitted inhibition curve with a large enough effect in the signal ratio in the repeat runs, not every such curve was filed as active; the % refers to the signal ratio)
How it was run: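 Cells carrying a UAS-driven beta-lactamase reporter (GeneBLAzer FXR-UAS-bla HEK 293T) were plated and rested 5 h at 37 °C. Compounds in DMSO were added alongside chenodeoxycholic acid agonist at 50 uM final and left 16 h at 37 °C before FRET substrate readout.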

[18] = target: Bile acid receptor (Homo sapiens) (UniProt Q96RI1); test: qHTS assay to identify small molecule agonists of the farnesoid-X-receptor (FXR) signaling pathway (AID 743220; active = well fitted activation curve with a large enough effect in the signal ratio in the repeat runs, not every such curve was filed as active; the % refers to the signal ratio)
How it was run: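 FXR-UAS-bla HEK 293T cells carrying a UAS-driven beta-lactamase reporter were plated for 5 h at 37C/5% CO2, then exposed to DMSO-dissolved Tox21 10K compounds for 16 h at 37C. A LiveBLAzer B/G FRET substrate was loaded for 2 h at room temperature before fluorescence reading.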

[19] = target: Peroxisome proliferator-activated receptor gamma (Homo sapiens) (UniProt P37231); test: qHTS assay to identify small molecule agonists of the peroxisome proliferator-activated receptor gamma (PPARg) signaling pathway (AID 743094; active = well fitted activation curve with a large enough effect in the signal ratio in the repeat runs, not every such curve was filed as active; the % refers to the signal ratio)
How it was run: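 Cells from the PPARg UAS-bla HEK293H line are plated and incubated 5 h at 37C. Compounds in DMSO are pinned in and left 17 h at 37C. LiveBLAzer B/G substrate is then added for 1 h at room temperature before fluorescence is measured.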

[20] = qHTS assay to identify small molecule that activate the aryl hydrocarbon receptor (AhR) signaling pathway - cell viability counter screen (AID 743086);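 note: HepG2 liver cells carrying the AhR DRE luciferase reporter; series mostly up to about 70 µM; nearly all actives have a fitted effect of over 45% in size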
How it was run: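 HepG2-AhR-luc (HG2L7.5c1) cells, 4000/well, treated 24 h at 37 C with compound; viability measured as CellTiter-Fluor fluorescence after 30 min in the same wells as the luciferase read.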

Sequence of Peroxisome proliferator-activated receptor gamma (Homo sapiens) (P37231 whole entry, looked up): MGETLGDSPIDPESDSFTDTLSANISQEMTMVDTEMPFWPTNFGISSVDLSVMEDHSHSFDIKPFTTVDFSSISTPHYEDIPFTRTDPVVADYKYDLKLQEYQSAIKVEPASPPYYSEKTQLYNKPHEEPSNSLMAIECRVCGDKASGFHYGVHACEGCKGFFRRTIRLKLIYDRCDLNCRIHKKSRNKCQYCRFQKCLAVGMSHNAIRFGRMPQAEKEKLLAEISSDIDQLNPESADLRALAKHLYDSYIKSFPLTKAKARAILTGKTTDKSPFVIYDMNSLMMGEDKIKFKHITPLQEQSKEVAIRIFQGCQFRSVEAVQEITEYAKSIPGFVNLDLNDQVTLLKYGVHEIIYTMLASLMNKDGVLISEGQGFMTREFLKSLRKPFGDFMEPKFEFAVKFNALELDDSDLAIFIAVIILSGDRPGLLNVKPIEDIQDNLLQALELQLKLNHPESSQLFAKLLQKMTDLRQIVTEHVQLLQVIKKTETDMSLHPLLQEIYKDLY
Sequence of Aryl hydrocarbon receptor (Homo sapiens) (P35869 whole entry, looked up): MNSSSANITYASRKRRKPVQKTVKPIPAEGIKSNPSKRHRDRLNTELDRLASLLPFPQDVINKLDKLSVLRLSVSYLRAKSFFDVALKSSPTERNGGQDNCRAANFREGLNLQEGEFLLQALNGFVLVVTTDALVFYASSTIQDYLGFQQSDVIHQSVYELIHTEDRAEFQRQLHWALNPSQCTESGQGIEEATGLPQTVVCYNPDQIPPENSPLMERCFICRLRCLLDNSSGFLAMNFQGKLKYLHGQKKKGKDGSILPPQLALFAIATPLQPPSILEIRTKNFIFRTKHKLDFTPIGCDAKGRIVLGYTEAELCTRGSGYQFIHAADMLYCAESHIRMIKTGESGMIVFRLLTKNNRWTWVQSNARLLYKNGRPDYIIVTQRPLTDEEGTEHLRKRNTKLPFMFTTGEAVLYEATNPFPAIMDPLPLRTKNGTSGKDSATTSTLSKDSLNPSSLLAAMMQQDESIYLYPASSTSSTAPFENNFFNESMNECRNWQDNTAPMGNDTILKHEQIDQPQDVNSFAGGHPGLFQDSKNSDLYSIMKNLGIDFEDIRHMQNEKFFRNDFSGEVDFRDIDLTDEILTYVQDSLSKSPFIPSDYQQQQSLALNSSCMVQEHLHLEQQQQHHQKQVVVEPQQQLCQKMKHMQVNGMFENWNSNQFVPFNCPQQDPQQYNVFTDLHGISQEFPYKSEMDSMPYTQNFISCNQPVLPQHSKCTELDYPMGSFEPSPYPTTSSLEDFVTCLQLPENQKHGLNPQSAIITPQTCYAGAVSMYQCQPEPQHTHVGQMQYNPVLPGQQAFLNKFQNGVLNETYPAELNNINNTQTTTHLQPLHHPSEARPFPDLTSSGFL
Sequence of Peroxisome proliferator-activated receptor delta (Homo sapiens) (Q03181 whole entry, looked up): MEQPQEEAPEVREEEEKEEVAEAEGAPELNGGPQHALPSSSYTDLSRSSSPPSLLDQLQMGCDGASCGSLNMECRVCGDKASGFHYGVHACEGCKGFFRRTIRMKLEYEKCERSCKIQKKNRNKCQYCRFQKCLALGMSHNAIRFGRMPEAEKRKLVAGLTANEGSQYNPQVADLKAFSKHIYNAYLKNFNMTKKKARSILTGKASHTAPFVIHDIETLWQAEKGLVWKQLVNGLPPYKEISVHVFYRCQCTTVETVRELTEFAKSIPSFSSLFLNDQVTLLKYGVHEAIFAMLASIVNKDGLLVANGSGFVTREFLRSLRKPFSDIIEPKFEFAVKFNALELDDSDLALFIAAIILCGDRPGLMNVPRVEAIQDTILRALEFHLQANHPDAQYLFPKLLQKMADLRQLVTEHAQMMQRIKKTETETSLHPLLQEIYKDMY
Sequence of Bile acid receptor (Homo sapiens) (Q96RI1 whole entry, looked up): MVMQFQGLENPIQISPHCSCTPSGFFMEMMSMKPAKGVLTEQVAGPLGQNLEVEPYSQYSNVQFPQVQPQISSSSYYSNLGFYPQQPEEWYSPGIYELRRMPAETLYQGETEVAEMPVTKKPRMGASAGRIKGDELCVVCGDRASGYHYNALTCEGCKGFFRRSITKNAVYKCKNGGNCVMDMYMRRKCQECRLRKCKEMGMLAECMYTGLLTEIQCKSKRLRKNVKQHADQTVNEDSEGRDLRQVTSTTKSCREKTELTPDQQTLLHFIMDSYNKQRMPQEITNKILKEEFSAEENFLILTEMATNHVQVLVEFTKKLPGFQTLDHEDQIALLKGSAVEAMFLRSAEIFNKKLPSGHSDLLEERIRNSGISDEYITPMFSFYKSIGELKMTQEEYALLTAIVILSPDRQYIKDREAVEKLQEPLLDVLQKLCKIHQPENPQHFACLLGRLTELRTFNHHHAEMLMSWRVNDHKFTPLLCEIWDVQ
Sequence of Vitamin D3 receptor (Homo sapiens) (P11473 whole entry, looked up): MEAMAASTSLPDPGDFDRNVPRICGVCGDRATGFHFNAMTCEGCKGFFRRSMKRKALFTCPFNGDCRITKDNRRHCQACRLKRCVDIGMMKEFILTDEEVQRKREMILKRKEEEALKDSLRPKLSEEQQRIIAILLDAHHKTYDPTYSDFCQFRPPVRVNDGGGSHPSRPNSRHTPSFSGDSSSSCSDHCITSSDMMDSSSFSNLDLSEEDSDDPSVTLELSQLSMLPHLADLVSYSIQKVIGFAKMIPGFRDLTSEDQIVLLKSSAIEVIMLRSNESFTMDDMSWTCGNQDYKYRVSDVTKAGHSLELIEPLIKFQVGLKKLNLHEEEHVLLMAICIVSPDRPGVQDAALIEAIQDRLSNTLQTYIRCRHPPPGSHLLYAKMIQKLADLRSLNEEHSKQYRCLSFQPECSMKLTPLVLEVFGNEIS

| Compound | Potency [1] | Potency [2] | Potency [3] | Potency [4] | Potency [5] | Potency [6] | Potency [7] | Potency [8] | Potency [9] | Potency [10] | Potency [11] | Potency [12] | Potency [13] | Potency [14] | Potency [15] | Potency [16] | Potency [17] | Potency [18] | Potency [19] | Potency [20] |
| --- | --- | --- | --- | --- | --- | --- | --- | --- | --- | --- | --- | --- | --- | --- | --- | --- | --- | --- | --- | --- |
| O=C(O)C[C@H](NC(=O)OCc1ccccc1)C(=O)O | inactive | inactive | inactive | inactive | inactive | inactive | inactive | inactive | inactive | inactive | inactive | inactive | – | – | – | – | – | – | – | – |
| Cc1cc(C)cc(N)c1 | inactive | inactive | inactive | inactive | inactive | inactive | inactive | inactive | inactive | inactive | inactive | inactive | inactive | inactive | inactive | inactive | inactive | inactive | – | – |
| CCc1ccccc1 | inactive | inactive | inactive | inactive | – | inactive | inactive | inactive | inactive | inactive | inactive | inactive | inactive | inactive | inactive | – | – | – | inactive | – |
| CC1=Nc2ccc3ccccc3c2C1(C)C | inactive | inactive | inactive | – | inactive | – | – | – | inactive | – | – | – | inactive | – | inactive | inactive | – | – | inactive | – |
| C[C@H]1c2cccc(O)c2C(O)=C2C(=O)[C@]3(O)C(O)=C(C(N)=O)C(=O)[C@@H](N(C)C)[C@@H]3[C@@H](O)[C@@H]21 | inactive | inactive | – | – | inactive | – | inactive | – | inactive | inactive | – | – | inactive | – | – | – | – | – | – | – |
| CCOc1ccccc1O[C@H](c1ccccc1)[C@H]1CNCCO1 | inactive | inactive | – | inactive | inactive | inactive | – | inactive | inactive | inactive | – | – | inactive | – | inactive | – | – | inactive | inactive | – |
| c1csc(SSc2cccs2)c1 | inactive | inactive | inactive | – | – | – | inactive | inactive | – | – | inactive | inactive | inactive | inactive | – | – | – | – | – | – |
| CN1CCCC(CC2c3ccccc3Sc3ccccc32)C1 (configuration not stated) | inactive | inactive | 10.6 µM (active) | inactive | – | – | 26.6 µM (active) | – | 13.3 µM (active) | – | – | – | 16.8 µM (active) | – | – | inactive | – | inactive | – | – |
| C[C@@H](O)[C@H]1C(=O)N2C(C(=O)O)=C([C@H]3CCCO3)S[C@H]12 | inactive | – | inactive | – | inactive | – | inactive | inactive | inactive | inactive | – | – | inactive | – | inactive | inactive | inactive | inactive | inactive | inactive |
| Cc1ccccc1N=C(N)Nc1ccccc1C | inactive | inactive | inactive | inactive | inactive | inactive | inactive | inactive | inactive | inactive | inactive | inactive | inactive | inactive | inactive | – | inactive | inactive | inactive | – |
| CCC(C)COC(=O)CC(C)C (configuration not stated) | inactive | inactive | inactive | inactive | – | – | inactive | inactive | 24.5 µM (active) | – | inactive | inactive | – | – | inactive | – | – | – | – | – |
| CCOC(=O)C1=C(C)NC(C)=C(C(=O)OC)C1c1cccc(Cl)c1Cl (configuration not stated) | inactive | 1.88 µM (active) | inactive | – | inactive | – | inactive | inactive | inactive | inactive | – | – | – | – | – | inactive | inactive | – | – | – |
| CC1=C(CC=O)C(C)(C)CCC1 | inactive | inactive | – | – | – | – | inactive | – | inactive | inactive | inactive | – | – | inactive | inactive | inactive | – | – | inactive | – |
| O=C(Nc1cccc2c(=O)cc(-c3nn[nH]n3)oc12)c1ccc(OCCCCc2ccccc2)cc1 | inactive | inactive | – | inactive | – | inactive | – | inactive | – | inactive | – | – | inactive | – | – | inactive | – | – | inactive | – |
| C=C(C)C(=O)OCCOCCOC(=O)C(=C)C | inactive | inactive | – | inactive | – | inactive | inactive | inactive | – | inactive | – | inactive | inactive | – | inactive | inactive | inactive | inactive | – | – |
| O=C1Cc2ccccc2N1c1c(Cl)cccc1Cl | inactive | inactive | – | inactive | – | – | inactive | inactive | – | inactive | inactive | – | inactive | – | inactive | inactive | inactive | inactive | inactive | – |
| CC(=O)[C@H]1[C@H](C#N)C[C@H]2[C@@H]3CC=C4C[C@@H](O)CC[C@]4(C)[C@H]3CC[C@@]21C | inactive | inactive | – | inactive | – | inactive | – | inactive | inactive | inactive | – | – | – | 33.1 µM (active) | – | inactive | inactive | – | inactive | – |
| CCCCCCNC(=O)n1cc(F)c(=O)[nH]c1=O | inactive | inactive | – | inactive | inactive | inactive | inactive | inactive | – | inactive | inactive | inactive | inactive | – | inactive | inactive | – | – | – | – |
| O=C(O)CCC(=O)C(=O)O | inactive | inactive | – | inactive | inactive | – | inactive | – | inactive | inactive | inactive | inactive | – | inactive | inactive | inactive | – | – | inactive | – |
| CN1C[C@H](C(=O)N[C@]2(C)O[C@@]3(O)[C@@H]4CCCN4C(=O)[C@H](Cc4ccccc4)N3C2=O)C[C@@H]2c3cccc4[nH]cc(c34)C[C@H]21 | inactive | inactive | – | inactive | 23.7 µM (active) | – | – | – | 26.6 µM (active) | – | – | – | 29.8 µM (active) | – | 29.8 µM (active) | – | – | – | – | – |
